The values that follow come from publication PMC4336329 (PLoS ONE, 2015).

Among all 310,000 compounds or so, about 14,000 (4.5%) showed an effect of 50% or more. The effect is printed as a negative number. This excerpt belongs to a sample that is enriched for strong results.
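Note: peak tail current of the secondary pulse compared with the same well before compound.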

The target of this test is human ether-à-go-go-related gene (hERG) potassium channel (human, UniProt Q12809). Briefly: primary screen, population patch clamp on CHO cells stably expressing hERG; higher = less effect of the substance.
human ether-à-go-go-related gene (hERG) potassium channel, sequence (Q12809 whole entry, looked up): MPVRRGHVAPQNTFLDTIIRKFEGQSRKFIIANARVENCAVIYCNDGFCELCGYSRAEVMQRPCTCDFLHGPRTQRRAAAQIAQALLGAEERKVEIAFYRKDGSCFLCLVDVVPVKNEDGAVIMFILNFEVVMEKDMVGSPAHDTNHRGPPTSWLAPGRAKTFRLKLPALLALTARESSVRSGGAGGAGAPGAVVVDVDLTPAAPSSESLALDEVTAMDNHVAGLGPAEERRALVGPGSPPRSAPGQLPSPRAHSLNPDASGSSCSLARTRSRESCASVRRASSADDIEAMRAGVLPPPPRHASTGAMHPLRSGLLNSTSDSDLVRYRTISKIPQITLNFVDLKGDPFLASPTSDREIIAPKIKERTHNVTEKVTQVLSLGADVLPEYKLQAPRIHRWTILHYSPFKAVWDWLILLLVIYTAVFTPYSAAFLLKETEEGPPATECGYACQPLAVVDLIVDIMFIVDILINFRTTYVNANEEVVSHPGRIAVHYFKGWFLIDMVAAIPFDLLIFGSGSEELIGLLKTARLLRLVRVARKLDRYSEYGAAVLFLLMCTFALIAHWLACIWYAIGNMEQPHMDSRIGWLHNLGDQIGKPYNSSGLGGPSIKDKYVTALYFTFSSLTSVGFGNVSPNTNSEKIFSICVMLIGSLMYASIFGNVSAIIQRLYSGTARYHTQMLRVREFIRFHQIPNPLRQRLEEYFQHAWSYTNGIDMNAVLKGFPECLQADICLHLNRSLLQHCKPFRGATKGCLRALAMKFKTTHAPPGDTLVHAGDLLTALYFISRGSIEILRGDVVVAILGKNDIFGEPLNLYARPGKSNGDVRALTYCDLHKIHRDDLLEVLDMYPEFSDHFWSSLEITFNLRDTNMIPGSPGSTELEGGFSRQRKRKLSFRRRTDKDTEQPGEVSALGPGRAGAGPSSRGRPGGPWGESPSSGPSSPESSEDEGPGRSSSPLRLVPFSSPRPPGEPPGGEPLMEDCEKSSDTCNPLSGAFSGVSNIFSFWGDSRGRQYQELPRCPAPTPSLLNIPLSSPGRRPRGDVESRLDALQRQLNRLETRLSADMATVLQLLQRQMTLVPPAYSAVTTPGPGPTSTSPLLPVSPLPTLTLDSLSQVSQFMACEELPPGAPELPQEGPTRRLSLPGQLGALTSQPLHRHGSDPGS
Regarding `Oc1oc(-c2ccccc2)nc1C=NCc1ccncc1`, the “hERG current change (%, negative = inhibition) at 10uM” value is listed as -7.6%.
As for `O=S(=O)(N1CCCCC1)N1CCN(c2ccc(F)cc2)CC1`, the “hERG current change (%, negative = inhibition) at 10uM” value is given as -35.9%.
Consider `O=C(NCc1ccc(F)cc1)C1CCCN(C(=O)Nc2ccccc2)C1` (centres unmarked), for which the “hERG current change (%, negative = inhibition) at 10uM” value worked out at -38.5%.
For `Cc1cc(C(=O)N/N=C/c2ccc(-c3cccc(Br)c3)o2)n[nH]1`, the “hERG current change (%, negative = inhibition) at 10uM” value is reported as 12.4%.
In the case of `CN1C(C(=O)NCC2CC2)CC2Cn3c(nc4cc(Cl)c(Cl)cc43)C21` (centres unmarked), the “hERG current change (%, negative = inhibition) at 10uM” value is listed as -34.3%.
`Cc1n[nH]c(=O)nc1NCc1ccccc1Cl`: the “hERG current change (%, negative = inhibition) at 10uM” value is 3.23%.
For `CC(=O)c1c(C)n(CCc2ccc(Cl)cc2)c2ccc(O)cc12` the value was 20.8%; for `CC(C)(C)c1ccc(C(=O)NCC(=O)OCc2ccc([N+](=O)[O-])cc2)cc1`, -7.46%; for `COc1cccc(CN2CCN(Cc3nc(-c4cccs4)oc3C)CC2CCO)c1` (centres unmarked), -57%.
In the case of `CC(=O)Oc1ccc(/C=C(\NC(=O)c2ccco2)C(=O)NCc2ccco2)cc1`, the “hERG current change (%, negative = inhibition) at 10uM” value is -52%.
For the compound `CN(C)CCN1C(=O)C(O)=C(C(=O)c2ccco2)C1c1ccccc1F` (centres unmarked), the “hERG current change (%, negative = inhibition) at 10uM” value was 11.9%.
As for `COc1ccc(/C=N/NC(=O)c2ccncc2)cc1Cn1nc([N+](=O)[O-])c(Br)c1C`, the “hERG current change (%, negative = inhibition) at 10uM” value is given as -49.4%.
In the case of `O=C(O)c1ccc(NC(=S)N2CCCCC2)cc1`, the “hERG current change (%, negative = inhibition) at 10uM” value worked out at 19.8%.
As to `O=[N+]([O-])c1ccc(-n2nncc2-c2ccc(Cl)cc2)cc1`, the “hERG current change (%, negative = inhibition) at 10uM” value is reported as -72.7%.
For the compound `COc1cc(C2C(C#N)=C(N)Oc3cc(O)ccc32)cc(OC)c1OC` (centres unmarked), the “hERG current change (%, negative = inhibition) at 10uM” value is 4.91%.
Take `Cn1cc(S(=O)(=O)N2CCOCC2)cc1C(=O)Nc1ccc(Cl)cc1`: the “hERG current change (%, negative = inhibition) at 10uM” value is -51%.
As to `O=C(CC1C(=O)NCCN1C(=O)c1ccc([N+](=O)[O-])cc1)Nc1cccc(Cl)c1` (centres unmarked), the “hERG current change (%, negative = inhibition) at 10uM” value is -40.4%.
Consider `CC(=O)c1c(C)[nH]c(C(=O)COC(=O)c2ccc3c(=O)n4c(nc3c2)CCC4)c1C`, for which the “hERG current change (%, negative = inhibition) at 10uM” value is reported as -0.297%.
Turning to `COc1ccc(N(C)C(=O)c2cn(CC(C)C)c(=O)c3cc(OC)c(OC)cc23)cc1`, the “hERG current change (%, negative = inhibition) at 10uM” value is recorded as 8.8%.
As for `CCN1CCN(C(=O)c2ccc(CSc3ccc(C)cc3)cc2)CC1`, the “hERG current change (%, negative = inhibition) at 10uM” value is reported as -63.6%.
On to `COc1c(Cl)cc(Cl)cc1C(=O)Nc1ccc(NC(=O)c2cccs2)cc1`, for which the “hERG current change (%, negative = inhibition) at 10uM” value was 13.2%.
For `COc1ccc(NC(=O)C2CCCCN2N)cc1OCC(C)C.O=C(O)C(=O)O` (centres unmarked) the value was -5.25%; for `CC(=O)Nc1ccc(S(=O)(=O)N2CCN(c3ccccn3)CC2)cc1`, -3.36%.
Take `CCCN1C(=O)c2cc(C(=O)NC3CCCC3)ccc2C1O` (centres unmarked): the “hERG current change (%, negative = inhibition) at 10uM” value is given as -2.01%.
`CN1CCc2nc(SCc3ccc(Cl)cc3)c(C#N)c(-c3cccs3)c2C1`: the “hERG current change (%, negative = inhibition) at 10uM” value is on record as -66.2%.
Take `COc1cccc(C(=O)c2c[nH]c(C(=O)NCCCN(C)C)c2)c1`: the “hERG current change (%, negative = inhibition) at 10uM” value is -4.75%.
Regarding `CCOC(=O)Nc1ccc2c(c1)OCO2`, the “hERG current change (%, negative = inhibition) at 10uM” value is 26.2%.
Then `COc1cc(C(C)=O)ccc1OCC(=O)Nc1ccc(Cl)c(S(=O)(=O)N2CCOCC2)c1`, with -66.7%.
As to `CC(NC(=S)Nc1ccc(Cl)cc1)C(c1ccccc1)N1CCOCC1` (centres unmarked), the “hERG current change (%, negative = inhibition) at 10uM” value is given as -13%.
Regarding `CN(C)CCOCCOc1ccc(Cl)cc1Br.O=C(O)C(=O)O`, the “hERG current change (%, negative = inhibition) at 10uM” value was -42.6%.
In the case of `CC(NC(=O)c1ccccc1Cl)c1ccc(-n2ccnc2)cc1` (centres unmarked), the “hERG current change (%, negative = inhibition) at 10uM” value is -34.2%.
Turning to `CCOC(=O)CCCCC(=O)c1[nH]c(=O)[nH]c1CN1CCOCC1`, the “hERG current change (%, negative = inhibition) at 10uM” value is on record as 20%.
As to `Cc1nc2nc(SCC(=O)N3CCC4(CC3)OCCO4)nn2c(C)c1Cc1ccccc1`, the “hERG current change (%, negative = inhibition) at 10uM” value is -24.9%.
Turning to `Cc1ccccc1OCC(O)CN1CCN(CC(O)COc2ccccc2C)C(C)C1.O=C(O)C(=O)O` (centres unmarked), the “hERG current change (%, negative = inhibition) at 10uM” value was -70.8%.
With `COc1ccc(OC)c(CCNC(=O)c2ccc(CS(=O)Cc3ccc(Cl)cc3)o2)c1` (centres unmarked), the “hERG current change (%, negative = inhibition) at 10uM” value was found to be -31%.
For the compound `COC(C(=O)Nc1ccc(F)cc1)c1ccccc1` (centres unmarked), the “hERG current change (%, negative = inhibition) at 10uM” value was -0.691%.
Take `COc1ccc(C(=O)NC(=S)Nc2cccc3nc(C)ccc23)cc1OC`: the “hERG current change (%, negative = inhibition) at 10uM” value is on record as 8.45%.
Then `Fc1ccc(/C=N/Nc2cc(N3CCOCC3)ncn2)cc1`, with 15.4%; and `CCN(C(=O)C(C)OC(=O)CCCNC(=O)c1ccc(Cl)cc1)c1ccccc1` (centres unmarked), with -25.1%.
For the compound `O=S(=O)(NCc1ccc2c(c1)OCO2)c1cccc(S(=O)(=O)N2CCOCC2)c1`, the “hERG current change (%, negative = inhibition) at 10uM” value came out at 10.6%.
Then `O=C1N(Cc2cccc(Cl)c2)C[C@@H]2C[C@@H](c3cccc4cccnc34)N3CCC[C@@]123`, with -78%; and `O=C1Nc2ccc(Br)cc2C(c2ccccc2)=NC1O` (centres unmarked), with 13.1%; and `C/C(Cl)=C/Cn1c(NCCN(C)C)nc2c1c(=O)n(C)c(=O)n2C`, with -26.9%.
In the case of `O=C(COC(=O)C1CC(=O)N(CCc2ccccc2)C1)c1ccc[nH]1` (centres unmarked), the “hERG current change (%, negative = inhibition) at 10uM” value is recorded as -41.8%.
`CC(=O)Nc1ccc(CN2CCN(Cc3ccc(C)cc3)C(CCO)C2)cc1` (centres unmarked): the “hERG current change (%, negative = inhibition) at 10uM” value is -34.5%.
Regarding `CO/N=C/c1ccc(N2CCCC2)c([N+](=O)[O-])c1`, the “hERG current change (%, negative = inhibition) at 10uM” value was -1.34%.
Consider `COc1ccc(-c2ccc(C#N)c(SCC(=O)OCc3ccccc3)n2)cc1OC`, for which the “hERG current change (%, negative = inhibition) at 10uM” value was -2.31%.
`O=S(=O)(CCc1nc2ccccc2o1)c1ccc(Cl)cc1`: the “hERG current change (%, negative = inhibition) at 10uM” value is recorded as -7.14%.
With `CCOC(=O)C1CCN(c2c(NCc3ccc(C(=O)NCCOC)cc3)c(=O)c2=O)CC1`, the “hERG current change (%, negative = inhibition) at 10uM” value is -7.38%.
Consider `COc1ccc(CNC(=O)Nc2ccc([N+](=O)[O-])cc2)cc1`, for which the “hERG current change (%, negative = inhibition) at 10uM” value is recorded as 5.47%.
`COc1ccc(CNC(=O)[C@H](Cc2ccccc2)NC(=O)C2CCN(C(=O)[C@H](C)N)CC2)cc1`: the “hERG current change (%, negative = inhibition) at 10uM” value was -2.78%.
For `CC(C)(C)NC(=O)Cn1nnc(-c2ccc(Cl)cc2)n1`, the “hERG current change (%, negative = inhibition) at 10uM” value is listed as 2.32%.
On to `CCc1cc(=O)oc2cc(OC(C)C(=O)NCCCn3ccnc3)ccc12` (centres unmarked), for which the “hERG current change (%, negative = inhibition) at 10uM” value was 9.41%.
